{"source": "PubChem BioAssay", "data": [{"test_system": "Noggin (protein binding on small-molecule microarray)", "assay": "Noggin binders on small-molecule microarray, primary screen, biochemical, 635/667 nm fluorescence (AID 1095);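 note: score merges 667 nm feature fluorescence with signal to noise over triplicate slides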", "conditions": "635 nm fluorescence, higher = more signal", "values": [{"smiles": "COc1ccc([Si](C)(C)[C@H]2[C@H](CC(=O)N3CCC[C@H]3CO)O[C@@]3(C(=O)N(Cc4cccc(N5C(=O)COc6ccccc65)c4)c4ccccc43)[C@@H]2C)cc1", "composite z-score": 1.61}, {"smiles": "CC(=O)OC[C@H]1O[C@H](C#CCCCc2ccccc2)C=C[C@@H]1OC(C)=O", "composite z-score": 0.66}, {"smiles": "CC(C)[C@H](NC(=O)OC(C)(C)C)[C@@H](O)CC(=O)OC(C)(C)C", "composite z-score": -0.531}, {"smiles": "COCCCNC(=O)[C@]1(CCC(=O)OC(C)(C)C)N=C(c2ccc(OCCCO)cc2)O[C@@H]1c1ccccc1N=[N+]=[N-]", "composite z-score": 0.778}, {"smiles": "C[C@@H]1C=CCC(=O)OC[C@H](C)C(=O)N[C@@H](C)C(=O)OC1", "composite z-score": 0.828}, {"smiles": "COC(=O)[C@@]1(Cc2ccc(F)cc2)[C@H]2c3cc(C(=O)N(C)C)n(Cc4ccc(OC)c(OC)c4)c3C[C@H]2CN1C(=O)c1ccccc1", "composite z-score": -0.344}, {"smiles": "CCCCCN1CC=CC23O[C@@H]4C=CCOC(=O)[C@@H]4[C@H]2C(=O)N(CCCCCCO)[C@@H]3C1=O", "note": "(stereo not given in full)", "composite z-score": -1.38}, {"smiles": "COc1ccc(O[C@H]2C=C[C@@H](c3ccccc3)O[C@@H]2COC(=O)CCC(C)=NO[C@H](C)c2cn([C@@H]3COC[C@H]3O)nn2)cc1", "composite z-score": 0.525}, {"smiles": "C#C[C@@H]1Oc2ccccc2S(=O)(=O)N2CCC[C@H]12", "composite z-score": 0.18}, {"smiles": "CC(C)(C)OC(=O)CC[C@]1(C(N)=O)COC(c2ccc(OCCCO)cc2)=N1", "composite z-score": 0.115}, {"smiles": "COc1ccc(O[C@H]2C=C[C@@H](c3ccccc3)O[C@@H]2COC(=O)CCC(C)=NOC[C@@H](C)[C@H](OCc2ccccc2)C(C)C)cc1", "composite z-score": -0.37}, {"smiles": "Cc1ccc(F)cc1S(=O)(=O)N[C@@H]1CCN(Cc2ccc(CC(C)C)cc2)C1", "composite z-score": -0.0204}, {"smiles": "CCc1cc2c(nc1CC)CCN(CCC(C)=NOC(C)CN1CCCc3nc(C)c(C)cc31)C2", "note": "(stereo not given)", "composite z-score": 1.13}, {"smiles": "Cc1ccc(S(=O)(=O)N[C@@H]2COC(=O)[C@H](C)COC(=O)CC=C[C@H]2C)cc1", "composite z-score": 0.984}, {"smiles": "O=C1C[C@@H](O)[C@@H](O)[C@@H]2[C@@H]3C(=O)N(Cc4ccc5c(c4)OCO5)C(=O)[C@@H]3CC[C@@H]12", "composite z-score": 0.495}, {"smiles": "CN1C(=O)[C@@]2(CCC(=O)OC(C)(C)C)N=C(c3ccc(OCCCO)cc3)O[C@H]2c2ccccc21", "composite z-score": 0.747}, {"smiles": "COCCOC(=O)N1C(=O)[C@@]2(c3cc(C#CC4(O)CCCCCC4)ccc31)[C@H](C(=O)N1CCN(c3ncccn3)CC1)[C@H]1C(=O)O[C@H](c3ccccc3)[C@H](c3ccccc3)N1[C@@H]2c1ccc(OCCO)cc1", "composite z-score": 1.64}, {"smiles": "CCOC(=O)[C@H](CC(C)C)NC(=O)CCC1CC(OC(=O)NCc2cccc3ccccc23)CC2(CCCC(COC(=O)NCCc3ccccc3OC)O2)O1", "note": "(stereo not given in full)", "composite z-score": 0.686}, {"smiles": "COC(=O)[C@H](C)NC(=O)CCC1CC(OC(=O)NCc2cccc3ccccc23)CC2(CCCC(COC(=O)NCCc3ccc(Cl)cc3)O2)O1", "note": "(stereo not given in full)", "composite z-score": 0.328}, {"smiles": "O[C@@H](Cc1ccccc1)[C@H]1C2C=CCCC(c3ccccc3)=C2CN1Cc1cccc(Cl)c1", "note": "(stereo not given in full)", "composite z-score": 0.96}, {"smiles": "O=C1[C@H]2[C@H]3[C@H](O)[C@H](O)CC(=NO[C@@H]4O[C@H](CO)[C@@H](O)[C@H](O)[C@H]4O)[C@@H]3CC[C@H]2C(=O)N1Cc1ccccc1", "composite z-score": 0.574}, {"smiles": "COCCOC(=O)N1C(=O)[C@@]2(c3cc(C#CCNC(N)=O)ccc31)[C@H](c1ccccc1OCCO)N1[C@H](c3ccccc3)[C@H](c3ccccc3)OC(=O)[C@H]1[C@@H]2C(=O)N1CCN(c2ncccn2)CC1", "composite z-score": 0.43}, {"smiles": "O=C1[C@H]2[C@H]3[C@H](O)[C@H](O)CC(=NO[C@@H]4O[C@H](CO)[C@@H](O)[C@H](O)[C@H]4O)[C@H]3CC[C@H]2C(=O)N1Cc1ccccc1", "composite z-score": 1.02}, {"smiles": "CC(C)(C)N1C(=O)[C@H]2[C@H]3[C@H](O)[C@H](O)CC(=NO[C@@H]4O[C@H](CO)[C@@H](O)[C@H](O)[C@H]4O)[C@@H]3CC[C@H]2C1=O", "composite z-score": 0.564}, {"smiles": "O=C1[C@H]2[C@H]3[C@H](O)[C@H](O)CC(=NO[C@@H]4O[C@H](CO)[C@@H](O)[C@H](O)[C@H]4O)[C@H]3CC[C@H]2C(=O)N1C1CCCCC1", "composite z-score": 1.36}, {"smiles": "CC[C@@H](c1ccccc1)n1c(=O)n2n(c1=O)[C@H]1[C@H](O)[C@@H]3O[C@@H]3C(=NOCC(C)C)[C@H]1CC2", "composite z-score": 0.288}, {"smiles": "CCCC[C@@H](O)C1=C(C)C[C@H]2C(=O)N(Cc3ccccc3)C(=O)[C@H]2[C@H]1CO", "composite z-score": 0.283}, {"smiles": "CC(C)=C1C(=O)C(c2ccccc2)=C2CN3C(=O)N(CCc4ccccc4)C(=O)[C@]3(Cc3ccc(F)cc3)[C@H]21", "composite z-score": -1.25}, {"smiles": "N#Cc1ccc(NN2C(C(O)c3cc(C(F)(F)F)cc(C(F)(F)F)c3)C=CC3C(=O)N(c4ccccc4)C(=O)C32)cc1", "note": "(stereo not given)", "composite z-score": 0.0695}, {"smiles": "[N-]=[N+]=NCc1ccccc1[C@@H]1OC(c2ccc(OCCCO)cc2)=N[C@]1(Cc1ccccc1)C(=O)N1CCOCC1", "composite z-score": 0.671}, {"smiles": "CC(CCN1CCCCc2nc(C)c(C)cc21)=NOC(C)CN1CCCCc2nc(C)c(C)cc21", "note": "(stereo not given)", "composite z-score": 1.04}, {"smiles": "O=C(NN=C1C[C@@H](O)[C@@H](O)[C@@H]2[C@@H]3C(=O)N(c4cccc(Oc5ccccc5)c4)C(=O)[C@@H]3CC[C@H]12)OCc1ccccc1", "composite z-score": 0.53}, {"smiles": "CCOC(=O)CCN1C(=O)[C@H]2[C@H]3[C@H](O)[C@H](O)CC(=O)[C@H]3CC[C@H]2C1=O", "composite z-score": 0.387}, {"smiles": "O=C1O[C@@H](c2ccccc2)[C@@H](c2ccccc2)N2[C@@H](c3ccc(OCCO)cc3)[C@]3(C(=O)Nc4ccc(C#CCCO)cc43)[C@@H](C(=O)N3CCCCCCC3)[C@H]12", "composite z-score": 1.39}, {"smiles": "c1ccc(C2NCCc3c2[nH]c2ccccc32)cc1", "note": "(stereo not given)", "composite z-score": 0.388}]}]}
